esBAF inh – Bmi1 luciferase reporter increase in mESCs, primary screen, esBAF inhibitor project, mouse ES cells, Bmi1 luciferase knock-in, single point. 24 h; 100% = twice the neutral-well signal. reporter increase, % at 12.5 µM. 2% of 350,000 active. AID 602393, 2012; in the data active = activation above about 40%; inconclusive = no clear call, values can overlap the other calls;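 also: 0% = median of the plate's neutral control wells and 100% = double that signal; a rise in the Bmi1 reporter signal indicates esBAF inhibition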
MITF act – activators of MITF-driven TRPM1 promoter reporter, primary screen, cell-based, SK-MEL-5, luciferase, single point; SK-MEL-5 TRPM1-promoter luciferase, 24 h; % of positive control, neutral wells = 0; activation, % at 12.5 µM; 0.75% of 300,000 active; AID 588334, 2011;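 active = mean activation of at least 80% with every replicate also reaching 80%; inconclusive = mean reaches 80% but some replicate falls short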;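 also: 0% = neutral control wells and 100% = parthenolide positive control wells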
SMARCA2 act – SMARCA2 (BRM) function activators, primary screen, cell-based, luminescence, high throughput; MG213 cells, MMTV-luciferase reporter, dexamethasone, overnight; activation, % at 9.1 µM; 1% of 370,000 active; in the data active = activation above about 7.8%;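 also: 0% = vehicle wells and 100% = reference activator wells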
Wnt act – Wnt/beta-catenin pathway activators, primary screen, cell-based, plate reader, single point. Wnt/beta-catenin reporter cell assay, activator. activation, % at 9.35 µM. 1.2% of 300,000 active; in the data active = activation above about 30%, passing the limit was not always enough; inconclusive = no clear call, values can overlap the other calls;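 also: 0% = neutral control wells and 100% = positive control wells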
MLL AF4-AF9 inh – inhibitors of AF4 peptide binding to AF9, primary screen, biochemical, AlphaScreen, biotin-AF4 peptide, FLAG-AF9, single point; Protein AF-9 (Homo sapiens), P42568; inhibition, % at 10 µM; 0.47% of 350,000 active;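 active = every replicate reaching a set inhibition limit, whatever the replicate mean, cut at about 25% in these data; inconclusive = mean inhibition reaches that limit but some replicates miss it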;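 also: 0% = plate neutral control median and 100% = total signal loss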
FGF22 binding – binders of human FGF22 protein, primary screen, FGF22 synaptogenesis inhibitor project, biophysical, thermal shift, single point | AID 651658, 2012 | activity (Tm shift, normalised), % at 9.99 µM | recombinant FGF22 thermal shift, SYPRO orange fluorescence; percent of sucrose octasulfate shift, DMSO zero | 1.5% of 340,000 active;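 active = mean Tm shift, scaled 0 neutral to 100 positive control, at about 1.3% or above, every replicate too, limit read from the data; inconclusive = no clear call, values can overlap the other calls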
Target sequence (Q9HCT0 whole entry, looked up): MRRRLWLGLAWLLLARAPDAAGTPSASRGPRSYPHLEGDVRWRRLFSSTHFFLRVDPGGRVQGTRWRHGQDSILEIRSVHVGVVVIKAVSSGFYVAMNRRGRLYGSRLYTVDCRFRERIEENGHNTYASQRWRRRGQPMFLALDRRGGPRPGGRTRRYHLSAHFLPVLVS
Starred values were filed as active, the others as inactive; ? = inconclusive; / = no result given. An excerpt weighted towards active compounds, which were near 4.3% of everything screened.

SMILES	esBAF inh	MITF act	SMARCA2 act	Wnt act	MLL AF4-AF9 inh	FGF22 binding
Cc1ccc(-c2cn(-c3ccccc3)c(SCC(=O)NC3CCS(=O)(=O)C3)n2)cc1C (stereo unspecified)	/	99*	5	0	13	0
CCn1c(SCC(=O)c2ccc(O)c(O)c2)nnc1-c1ccccc1	45*	31	2	/	/	/
COc1ccccc1CNC(=O)C[C@H]1C=C[C@H](NC(=O)CN(C)C)[C@@H](CO)O1	-3	/	/	/	0	0
COc1ccc(S(=O)(=O)N[C@@H]2CC[C@H](CCNC(=O)CN3CCOCC3)O[C@@H]2CO)cc1	-1	/	/	/	-2	0
CCCN(C)C[C@H]1Oc2ncc(-c3cccc(C#N)c3)cc2C(=O)N([C@H](C)CO)C[C@H]1C	7	/	/	/	-2	0
CCOC(=O)C1CCN(C(=O)COc2ccc([N+](=O)[O-])cc2)CC1	/	-7	-3	-1	-1	43*
C[C@H](CO)N1C[C@H](C)[C@H](CN(C)Cc2ccc3c(c2)OCO3)Oc2ccc(NS(=O)(=O)c3cn(C)cn3)cc2C1=O	-4	/	/	/	-1	0
Cc1nn(-c2ccccc2)c(/N=C/c2ccccc2O)c1-c1ccccc1	/	56	1	129*	/	/
C[C@H](CO)N1C[C@H](C)[C@@H](CN(C)C)Oc2c(NC(=O)Nc3ccccc3)cccc2C1=O	-3	/	/	/	-11	0
CCC(=O)c1ccc(OCc2ccc(C(=O)OC)cc2)cc1	60*	-4	3	-3	2	44*
Clc1ccc(/C=N\Nc2ccccc2)cc1	42*	/	-1	4	5	0
Cc1ccc(OCCSc2ncccn2)c(C)c1	35	153*	0	11	-7	0
O=C(NCC[C@@H]1CC[C@@H](NC(=O)c2ccccc2F)[C@H](CO)O1)c1cnccn1	-3	/	/	/	2	0
COCC(=O)N1[C@H](CO)[C@@H]2c3ccccc3N(C(=O)C3CC3)C[C@@H]21	6	/	/	/	-1	0
COc1ccc(C(=O)Nc2nc(C)cc(C)n2)cc1	/	-1	-4	-2	-3	0
Cc1ccc(-c2nc(C#N)c(NCc3ccco3)o2)cc1	73*	/	3	/	/	/
CCOc1ccc(N2C(=O)c3ccccc3C2O)cc1 (stereo unspecified)	?	/	4	43*	3	0
C[C@@H]1CN([C@H](C)CO)C(=O)c2cc(-c3cccnc3)cnc2O[C@@H]1CN(C)S(C)(=O)=O	-4	/	/	/	-4	0
O=C(NC(=S)NCC1CCCO1)c1ccc(Cl)cc1 (stereo unspecified)	/	88*	5	2	7	0
Nc1ccc2nc(-c3ccccc3)[nH]c2c1	27	/	0	21	/	/
CCC(=O)N1[C@@H](CO)[C@@H](c2ccc(-c3cccc(F)c3)cc2)[C@@H]1CN(C)C(C)=O	-5	/	/	/	2	0
Nc1c(C(=O)Nc2ccccc2)sc2nc3c(c(-c4ccco4)c12)CCC3	20	29	3	/	/	/
O=C(Nc1cccc(Cl)c1)c1ccc2ncsc2c1	48*	46	1	17	-2	0
CCOc1ccc(-c2nnc(NC(=O)Cc3ccc(OC)cc3)o2)cc1	3	19	-1	1	-28	0
Cc1cc(C)nc(N/N=C/c2ccccc2)n1	/	45	/	16	-76	0
SMILES	esBAF inh	MITF act	SMARCA2 act	Wnt act	MLL AF4-AF9 inh	FGF22 binding
CC(=O)Nc1ccc(C=NNc2ccc([N+](=O)[O-])cn2)cc1	89*	46	7	14	-7	0
C[C@H]1CN([C@@H](C)CO)C(=O)c2cc(NC(=O)NC3CCCCC3)ccc2O[C@H]1CN(C)Cc1ccccc1	2	/	/	/	33*	-1
COC(C(=O)Nc1ccnn1C1CCN(C(=O)c2ccc(C=O)cc2)CC1)c1ccccc1 (stereo unspecified)	1	9	-1	-3	-2	0
COc1cccc(-c2ccc(SCc3ccccn3)nn2)c1	/	114*	1	?	1	0
COc1ccc(CN2CC3(C2)CN(Cc2ccc4c(c2)OCO4)[C@@H](CO)c2[nH]c4cc(OC)ccc4c23)cc1	/	/	/	/	50*	/
COc1ccc(NC(=O)C(C)N2C(=O)c3ccccc3S2(=O)=O)c(OC)c1 (stereo unspecified)	-1	4	-1	4	0	0
Cc1ccc(-c2cc(NC(=O)c3ccccc3)on2)cc1	60*	75	1	34*	2	0
CC[n+]1c(/C=C/c2c[nH]c3ccccc23)ccc2cc(C)ccc21	/	-73	-8	-28	26*	0
O=C(COC(=O)c1cccc(Cl)c1Cl)NC1CCCC1	7	12	2	0	1	0
COc1ccc(-n2c(=O)/c(=C\c3cccs3)s/c2=C(/C#N)C(=O)NCCN2CCOCC2)cc1	-3	-45	-1	-1	-2	43*
COc1cc2c(cc1OC)CN(CC(=O)Nc1ccccc1SC)CC2	/	-6	-5	0	4	43*
NS(=O)(=O)c1ccc(CCNC(=O)CN2CCN(c3ccccc3O)CC2)cc1	-6	3	4	-4	-2	44*
O=C(O)CNC(=O)c1ccccc1F	9	11	2	/	/	/
C[C@@H]1CCCCO[C@@H](CN(C)C(=O)Cc2ccccc2)[C@@H](C)CN([C@H](C)CO)C(=O)c2cc(NS(=O)(=O)c3cccs3)ccc2O1	/	/	/	/	-1	0
COCC#Cc1ccc([C@@H]2[C@H]3CN(S(=O)(=O)c4ccccc4F)CCCCN3[C@H]2CO)cc1	2	/	/	/	-3	0
CCNc1cccc2c1C(=O)N(C)C2=O	3	-1	7.8*	-2	-2	0
CCOc1ccc(-c2nnc(SCC(=O)N3CCOCC3)o2)cc1	22	/	3	-2	/	/
Cc1cccc(N/N=C2/COC(C)(C)CC2=O)c1	20	76	7.9*	/	-1	0
CCOC(=O)c1ccc(NC(=S)NCC(O)c2ccccc2)cc1 (stereo unspecified)	/	12	-2	0	/	/
COCCN1C(=O)CC(NNC(=O)c2ccc(S(=O)(=O)N3CCCC3)cc2)C1=O (stereo unspecified)	/	-4	0	1	0	43*
O=C(C(=O)N1CCN(Cc2ccccc2)CC1)c1c[nH]c2ccccc12	-5	-7	-1	-2	-2	0
Cc1ccc2nc3ccc(N4CCCCCCC4)nn3c(=O)c2c1	60*	/	4	29	/	/
COc1ccc2c3c(n(C)c2c1)[C@@H](CO)N(C(=O)C1CCCC1)CC31CCN(Cc2cccc(F)c2)CC1	/	/	/	/	38*	1
C[C@@H]1CN([C@@H](C)CO)C(=O)c2cc(N(C)C)ccc2O[C@@H](C)CCCCO[C@@H]1CN(C)Cc1ccc(C(F)(F)F)cc1	1	/	/	/	39*	0
O=S(=O)(Nc1cccc(-c2ccc(N3CCCCCC3)nn2)c1)c1ccc(F)cc1	56*	63	2	17	-2	0
NC[C@@H]1O[C@H](C23CC4CC(CC(C4)C2)C3)Cc2c1ccc(O)c2O	-6	-3	-1	-5	47*	0

Screening results: PubChem BioAssay, several laboratories
